# Laboratory results reported in the supplement of paper PMC6555819.
# What was measured:
# Assay in all cases: PBM binding z-score (relative to random genomic background probes); higher = stronger binding; sequences stand for … in GC…GCGATTGACAGCGTAGAATGAAGG
# [1] = tested on: FXR:RXRa (NR concentration 270 nM, RXRa partner concentration 90 nM)
# In short: (§1)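 The probes on custom Agilent 4×180K protein-binding microarrays were double-stranded, with 34-nt variable regions bearing direct-repeat seeds, single-nucleotide variants, half-site ablations and random human genomic background sequences. Incubation lasted 1 h with ligand-free nuclear receptor dimers in PBS pH 7.4, 2% milk, 0.02% Triton X-100, 1 mM DTT, 0.2 mg/mL BSA and 0.4 mg/ml salmon testes DNA. Antibodies against each partner (one per run) detected bound dimers, and fluorescence scans were regression-normalized. Binding z-scores take the random background probes as reference.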
# [2] = tested on: LXRa:RXRa (NR concentration 270 nM, RXRa partner concentration 90 nM)
# In short: as §1
# [3] = tested on: LXRa homodimer (NR concentration 270 nM)
# In short: as §1
# [4] = tested on: LXRb:RXRa (NR concentration 270 nM, RXRa partner concentration 90 nM)
# In short: as §1
# [5] = tested on: LXRb homodimer (NR concentration 270 nM)
# In short: as §1
# [6] = tested on: PPARa:RXRa (NR concentration 270 nM, RXRa partner concentration 90 nM)
# In short: as §1
# [7] = tested on: PPARg:RXRa (NR concentration 180 nM, RXRa partner concentration 90 nM)
# In short: as §1
# [8] = tested on: PPARg:RXRa 270nM:90nM, anti-RXR (NR concentration 270 nM, RXRa partner concentration 90 nM)
# In short: as §1
# [9] = tested on: PPARg:RXRa 30nM:10nM, anti-RXR (NR concentration 30 nM, RXRa partner concentration 10 nM)
# In short: as §1
# [10] = tested on: PPARg:RXRa 90nM:30nM, anti-RXR (NR concentration 90 nM, RXRa partner concentration 30 nM)
# In short: as §1
# [11] = tested on: PPARg:RXRa DBDmut IVT, anti-RXR (DBD mutation: RXRa K156A/R161A, NR concentration 270 nM, RXRa partner concentration 90 nM)
# In short: as §1
# [12] = tested on: PPARg:RXRa IVT, anti-PPARg (NR concentration 270 nM, RXRa partner concentration 90 nM)
# In short: as §1
# [13] = tested on: PPARg DBDmut:RXRa IVT, anti-PPARg (DBD mutation: PPARg1 K132A/R137A, NR concentration 270 nM, RXRa partner concentration 90 nM)
# In short: as §1
# [14] = tested on: PPARg DBDmut IVT, anti-PPARg (DBD mutation: PPARg1 K132A/R137A, NR concentration 270 nM)
# In short: as §1
# [15] = tested on: PPARg homodimer (NR concentration 180 nM)
# In short: as §1
# [16] = tested on: PXR:RXRa (NR concentration 270 nM, RXRa partner concentration 90 nM)
# In short: as §1
# [17] = tested on: PXR homodimer (NR concentration 270 nM)
# In short: as §1
# [18] = tested on: RARa:RXR (NR concentration 270 nM, RXRa partner concentration 90 nM)
# In short: as §1
# [19] = tested on: RARa homodimer (NR concentration 270 nM)
# In short: as §1
# [20] = tested on: RARb:RXRa (NR concentration 270 nM, RXRa partner concentration 90 nM)
# In short: as §1
Sequence,PBM binding z-score [1],PBM binding z-score [2],PBM binding z-score [3],PBM binding z-score [4],PBM binding z-score [5],PBM binding z-score [6],PBM binding z-score [7],PBM binding z-score [8],PBM binding z-score [9],PBM binding z-score [10],PBM binding z-score [11],PBM binding z-score [12],PBM binding z-score [13],PBM binding z-score [14],PBM binding z-score [15],PBM binding z-score [16],PBM binding z-score [17],PBM binding z-score [18],PBM binding z-score [19],PBM binding z-score [20]
CTGACTGGGGCAAAGGTTACCATACTCAGTACGA,1.83,1.87,-0.166,3.05,-0.352,6.09,11.3,9.42,9.13,10.2,6.27,6.51,0.767,0.374,1.19,2.61,0.266,4.17,0.228,2.67
CCTAGCACGCCAATCTGGGTCACTCAAGGCTTGA,0.513,0.503,-0.0137,0.788,-0.333,2.88,1.61,2.16,-0.246,1.13,3.75,4.76,-0.107,-0.39,0.751,0.751,-0.246,1.13,0.0845,1.06
CGAACGAGGGCATGTGTTGATAGCAAATGCCGAT,0.387,0.273,-0.286,0.11,-0.807,1.05,1.15,1.14,0.0411,0.632,2.61,1.67,0.15,-0.912,0.123,0.241,-0.168,0.367,0.149,1.81
TAGCCTAGCTCATGGGCCAGTATACCACGCGAAC,-0.822,-0.837,-0.369,-0.9,-0.798,-0.776,0.282,-0.783,-0.762,-1.03,-1.04,-0.618,0.0751,-0.524,-0.407,-0.739,-0.677,-0.584,-0.475,-0.413
CCTACTGCGCCATCAGGTCATTGATATCAACGTT,1.39,1.32,1.7,2.2,1.17,1.73,0.376,0.994,0.212,0.573,0.542,1.25,-0.701,0.364,1.76,1.98,0.943,2.03,0.602,1.76
TAGCCTAGGTCATTGGCCCAGTATAGTACGCATC,4.84,3.9,1.34,2.45,-0.219,3.53,2.1,2.32,0.439,1.49,1.34,3.13,0.481,-0.598,1.5,1.71,-0.0601,2.29,-0.585,3.67
CGTCAAAGTTCAACTAAGGCAACGTAAAGCACGC,6.41,6.09,3.57,3.9,1.79,4.93,4.8,5.53,1.96,4.18,0.00616,2,0.22,-0.059,3.19,4.83,4.13,3.62,1.59,5.21
CAAACTAGGTCACAGAGGTCAAAGTCCGTGCGTA,7.61,6.66,7.31,6.24,2.21,6.66,10.2,8.58,6.84,8.64,8.82,9.1,2.19,1.15,5.68,6.96,11.2,7.51,3.31,5.25
ATCGAAAGGTCGACAAGGTGAGTATACACCGTTT,4.68,3.45,0.283,3,0.522,4.41,2.79,3.21,1.2,2.21,0.456,1.98,1.72,1.65,1.43,2.86,0.683,3.78,0.202,4.02
TAGCCTAGGTCAGATCGGGCCTGTATACGCTATA,1.56,0.715,-0.411,0.501,-0.0997,1.49,0.482,0.395,-0.139,0.162,0.244,1.36,-0.328,0.156,0.016,0.238,-0.728,1.22,-0.734,2.8
CGTCAAAGTTCAACTCAGGTAACGTAAAGCACGC,7.13,6.43,4.59,4.35,1.99,5.08,4.66,5.43,2.08,4.01,0.639,2.02,0.699,0.924,4.03,5.4,3.74,4.37,1.92,5.15
GGAACGAGGGCAAAGCTGATAGCATCTGTCGACG,0.392,0.366,-0.605,-0.126,-0.711,1.68,1.5,1.78,0.251,1.17,4.19,2.81,0.774,-0.247,0.0511,0.048,-0.0388,0.0386,-0.822,1.99
GTACCAAGGTGTATAGGTCGTTGATGAGTAGGCG,0.26,0.421,-0.0152,0.029,-0.37,0.871,0.775,0.814,0.27,0.71,0.000885,0.719,-0.0523,0.342,0.75,0.265,0.0316,0.833,0.17,0.755
CGTCCAAAGTCAAGGTCAGTGAAAGAGACTCGAA,2.34,2.12,0.643,1.74,0.209,2.8,0.614,1.04,0.0766,0.615,0.62,0.874,-0.185,-0.414,2.49,2.05,1.01,2.47,0.742,3.62
